Data: PubChem BioAssay

Target: NADPH oxidase 2 (Homo sapiens) (UniProt P04839)
Experiment: NOX2-dependent H2O2 signal modulators, primary screen, NOX inhibitor project, cell-based, HEK293-NOX2, PMA-stimulated, Amplex Red fluorescence (AID 1159); note: test concentration not given here
Conditions: 45 min, higher = more signal, called active from +8 up or from −8 down

Sequence of NADPH oxidase 2 (Homo sapiens) (P04839 whole entry, looked up): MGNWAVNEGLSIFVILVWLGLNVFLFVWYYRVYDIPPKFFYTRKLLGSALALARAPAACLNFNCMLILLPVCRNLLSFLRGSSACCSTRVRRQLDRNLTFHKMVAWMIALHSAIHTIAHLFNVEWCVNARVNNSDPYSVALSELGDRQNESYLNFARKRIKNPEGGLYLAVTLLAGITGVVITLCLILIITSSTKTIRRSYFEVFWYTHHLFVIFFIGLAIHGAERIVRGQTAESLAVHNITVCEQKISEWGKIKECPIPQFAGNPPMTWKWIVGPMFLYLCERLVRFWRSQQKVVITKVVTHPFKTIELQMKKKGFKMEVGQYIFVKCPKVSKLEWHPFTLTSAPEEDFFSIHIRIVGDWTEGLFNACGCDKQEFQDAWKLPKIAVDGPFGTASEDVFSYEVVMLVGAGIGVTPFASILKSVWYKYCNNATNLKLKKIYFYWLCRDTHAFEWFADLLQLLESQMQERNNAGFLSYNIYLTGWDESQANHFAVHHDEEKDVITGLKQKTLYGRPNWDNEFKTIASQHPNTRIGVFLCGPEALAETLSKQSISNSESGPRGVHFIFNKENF

z-score, inactive:
C=C(C(=O)CC[C@@H](OC(=O)c1cccnc1)c1ccc(CO)o1)C(C)C 1.22, C=CCC(OC(C)=O)[C@@H]1[C@@H](N(Cc2cc3ccccc3o2)C(=O)c2cccc3ccccc23)c2cc(OCCCO)ccc2N1C(=O)Cc1ccc2ccccc2c1 (some centres not stated) 0.39, Cc1ccccc1/C=C/C=O -0.59, [N-]=[N+]=NCc1ccccc1C[C@]1(C(=O)NCc2ccccc2)COC(c2ccc(OCCCO)cc2)=N1 -2.28, COCCOC(=O)N1C(=O)[C@@]2(c3cc(C#CC4=CCCCC4)ccc31)[C@H](C(=O)N1CCN(c3ncccn3)CC1)[C@H]1C(=O)O[C@H](c3ccccc3)[C@H](c3ccccc3)N1[C@@H]2c1ccc(OCCO)cc1 0.977, COC(=O)C(CC#Cc1ccc2c(c1)[C@]1(C(=O)N2)[C@H](C(=O)N2CCCCCCC2)[C@H]2C(=O)O[C@H](c3ccccc3)[C@H](c3ccccc3)N2[C@@H]1c1ccccc1OCCO)C(=O)OC 0.445, NC(=O)[C@]1(Cc2ccccc2)N=C(c2ccc(OCCCO)cc2)O[C@@H]1c1ccccc1 -0.273, CCCCN1CC=CC23O[C@@H]4C=CCCOC(=O)C4[C@H]2C(=O)N(CCCO)[C@@H]3C1=O (some centres not stated) -0.168, C=CC[C@@]1(C(=O)OC)N=C(c2ccc(OCCCO)cc2)O[C@@H]1c1ccccc1CN=[N+]=[N-] -4.05, C=CC[C@@]1(C(N)=O)N=C(c2ccc(OCCCO)cc2)O[C@@H]1c1ccccc1N=[N+]=[N-] 0.039, Cc1ccc(N2C(=O)c3ccccc3[C@@H](C(=O)NCC(C)C)[C@@H]2c2ccc(CO)cc2)nc1 -0.0277, CN1C(=O)C2C=CC(C(O)c3ccc(Br)cc3)N(Nc3ccccc3)C2C1=O (configuration not stated) -0.592, CCCC[C@@H]1C[C@H]1[C@@H](NC(=O)c1ccccc1)c1ccccc1 -0.289, CN(C)CCCCCCNC(=O)[C@@H]1C[C@@H]2C(=O)NCC(=O)N2[C@@H]1c1cccc(OCCO)c1 0.438, COC(=O)c1c(CC[C@@H](CO)NC(=O)Nc2ncn[nH]2)oc(C(=O)Cc2ccccc2)c1C(=O)OC -1.16, COC(=O)[C@@]1(Cc2ccc(F)cc2)[C@H]2c3cc(C(=O)N4CCCC4)n(CCc4ccc(OC)c(Br)c4)c3C[C@H]2CN1C(=O)c1ccccc1 0.0756, [N-]=[N+]=NCc1ccccc1[C@@H]1OC(c2ccc(OCCCO)cc2)=N[C@]1(Cc1ccccc1N=[N+]=[N-])C(N)=O -1.07, C#C[C@H](O[Si](C#CCCCCCC)(C(C)C)C(C)C)c1ccccc1 -1.09, CC(=O)NCCCC[C@@H]1NC(=O)[C@@H]2C[C@H](C(=O)NCc3ccc(F)cc3)[C@H](c3ccc(O)cc3)N2C1=O 0.647, CC(C)C[C@@H]1NC(=O)[C@@H]2C[C@H](C(=O)NCCCCN(C)C)[C@H](c3ccc(O)cc3)N2C1=O -0.298, COCCOC(=O)N1C(=O)[C@@]2(c3cc(C#Cc4ccc(OC)cc4)ccc31)[C@H](c1ccc(O)cc1)N1[C@H](c3ccccc3)[C@H](c3ccccc3)OC(=O)[C@H]1[C@@H]2C(=O)N1CCN(c2ncccn2)CC1 1.87, CCOC(=O)C1=CC[C@@H](c2cccc(Cl)c2)N(S(=O)(=O)c2ccc(C)cc2)[C@H]1c1ccc(C#N)cc1 0.827

Target: NADPH oxidase 4 (Homo sapiens) (UniProt Q9NPH5)
Sequence (Q9NPH5 whole entry, looked up): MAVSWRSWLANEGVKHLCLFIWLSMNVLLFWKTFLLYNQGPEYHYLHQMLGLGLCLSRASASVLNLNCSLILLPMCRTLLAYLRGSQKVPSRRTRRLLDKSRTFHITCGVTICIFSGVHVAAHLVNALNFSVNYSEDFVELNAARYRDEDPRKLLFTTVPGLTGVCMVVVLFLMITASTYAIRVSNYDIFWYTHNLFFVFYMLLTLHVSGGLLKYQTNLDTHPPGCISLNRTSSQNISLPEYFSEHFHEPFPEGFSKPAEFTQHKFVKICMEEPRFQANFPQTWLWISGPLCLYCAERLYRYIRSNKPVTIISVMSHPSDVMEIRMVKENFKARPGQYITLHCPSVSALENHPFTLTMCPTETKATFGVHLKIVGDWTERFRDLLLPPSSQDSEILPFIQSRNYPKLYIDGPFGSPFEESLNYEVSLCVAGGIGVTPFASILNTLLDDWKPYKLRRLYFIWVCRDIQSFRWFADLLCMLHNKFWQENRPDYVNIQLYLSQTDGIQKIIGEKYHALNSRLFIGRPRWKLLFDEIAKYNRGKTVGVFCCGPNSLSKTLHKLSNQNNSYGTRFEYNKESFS
Experiment: NOX4-dependent H2O2 signal modulators, primary screen, NOX inhibitor project, cell-based, HEK293-NOX4, tetracycline-induced, Amplex Red fluorescence (AID 1160)
Conditions: 45 min, higher = more signal, called active from +8 up or from −8 down

z-score, inactive:
COC(=O)c1c2oc(c1C(=O)OC)C(=O)N[C@H](Cc1ccccc1)Cn1nncc1C1(CCCCC1)NC(=O)N[C@H](CO)CC2 -2.14, CCOC1=C2C(c3ccc(C)cc3)N(S(=O)(=O)c3ccc(C)cc3)CC2n2c(=O)n(-c3ccccc3)c(=O)n2C1 (configuration not stated) 0.965, C[C@H]1C2[C@H](Cc3ccccc3)NC(=O)[C@]23C(=O)N[C@H](Cc2ccccc2)C(=O)N[C@H](Cc2ccccc2)C(=O)NC/C=C/CCC/C=C/C3[C@@H]2O[C@]12C (some centres not stated) -0.312, Cc1ccc(S[C@]2(C(=O)NCCCN(C)C)CC(=O)N(C(C)C)[C@@H]2c2ccc(CO)cc2I)cc1 -0.675, O=C1O[C@@H](c2ccccc2)[C@@H](c2ccccc2)N2[C@@H](c3ccc(O)cc3)[C@]3(C(=O)Nc4ccccc43)[C@@H](C(=O)N3CCCCCCC3)[C@H]12 0.522, COc1ccc(C#Cc2ccc3c(c2)[C@]2(C(=O)N3)[C@H](C(=O)N3CCN(c4ncccn4)CC3)[C@H]3C(=O)O[C@H](c4ccccc4)[C@H](c4ccccc4)N3[C@@H]2c2ccc(O)cc2)cc1 -0.171, COCCCNC(=O)[C@@]1(C)c2ccccc2C(=O)N(Cc2ccccc2)[C@H]1c1ccc(CO)cc1 -2.44, C=CCC(OC(C)=O)[C@@H]1[C@@H](N(Cc2cc3ccccc3o2)C(=O)c2cccc3ccccc23)c2cc(OCCCO)ccc2N1C(=O)Cc1ccc(OC)cc1 (some centres not stated) -0.428, CC1CC/C=C\[C@H]2OC34C=CCN(c5ccc6ccccc6c5)C(=O)[C@H]3N(CCCCCO)C(=O)[C@@H]4C2C(=O)O1 (some centres not stated) -0.265, CN(C)CCCC[C@@H]1NC(=O)[C@@H]2C[C@H](C(=O)NCCCCCN)[C@H](c3ccc(O)cc3)N2C1=O -0.159, CC(=O)n1cc(C(O)C2C=CC3C(=O)N(c4ccccc4)C(=O)C3N2Nc2ccc(C#N)cc2)c2ccccc21 (configuration not stated) -4.31, COc1cc(NN2C(C(O)c3ccccc3)C=CC3C(=O)N(c4ccccc4)C(=O)C32)cc(OC)c1OC (configuration not stated) -4.63, C/C=C/[C@H](CCn1cc([C@H](O)c2ccccc2)nn1)[Si](C)(C)c1ccc(OC)cc1 -0.0887, C=C(C(=O)CC[C@@H](OC(=O)c1cccnc1)c1ccc(CO)o1)C(C)C -0.133, C=CCC(OC(C)=O)[C@@H]1[C@@H](N(Cc2cc3ccccc3o2)C(=O)c2cccc3ccccc23)c2cc(OCCCO)ccc2N1C(=O)Cc1ccc2ccccc2c1 (some centres not stated) -1.46, Cc1ccccc1/C=C/C=O -0.0992, [N-]=[N+]=NCc1ccccc1C[C@]1(C(=O)NCc2ccccc2)COC(c2ccc(OCCCO)cc2)=N1 -0.958, COCCOC(=O)N1C(=O)[C@@]2(c3cc(C#CC4=CCCCC4)ccc31)[C@H](C(=O)N1CCN(c3ncccn3)CC1)[C@H]1C(=O)O[C@H](c3ccccc3)[C@H](c3ccccc3)N1[C@@H]2c1ccc(OCCO)cc1 0.645, COC(=O)C(CC#Cc1ccc2c(c1)[C@]1(C(=O)N2)[C@H](C(=O)N2CCCCCCC2)[C@H]2C(=O)O[C@H](c3ccccc3)[C@H](c3ccccc3)N2[C@@H]1c1ccccc1OCCO)C(=O)OC 0.262, NC(=O)[C@]1(Cc2ccccc2)N=C(c2ccc(OCCCO)cc2)O[C@@H]1c1ccccc1 -0.228, CCCCN1CC=CC23O[C@@H]4C=CCCOC(=O)C4[C@H]2C(=O)N(CCCO)[C@@H]3C1=O (some centres not stated) -1.73, C=CC[C@@]1(C(=O)OC)N=C(c2ccc(OCCCO)cc2)O[C@@H]1c1ccccc1CN=[N+]=[N-] 0.419, C=CC[C@@]1(C(N)=O)N=C(c2ccc(OCCCO)cc2)O[C@@H]1c1ccccc1N=[N+]=[N-] -0.164, Cc1ccc(N2C(=O)c3ccccc3[C@@H](C(=O)NCC(C)C)[C@@H]2c2ccc(CO)cc2)nc1 0.918, CN1C(=O)C2C=CC(C(O)c3ccc(Br)cc3)N(Nc3ccccc3)C2C1=O (configuration not stated) -4.5, CCCC[C@@H]1C[C@H]1[C@@H](NC(=O)c1ccccc1)c1ccccc1 -1.21, CN(C)CCCCCCNC(=O)[C@@H]1C[C@@H]2C(=O)NCC(=O)N2[C@@H]1c1cccc(OCCO)c1 0.611, COC(=O)c1c(CC[C@@H](CO)NC(=O)Nc2ncn[nH]2)oc(C(=O)Cc2ccccc2)c1C(=O)OC -0.331, COC(=O)[C@@]1(Cc2ccc(F)cc2)[C@H]2c3cc(C(=O)N4CCCC4)n(CCc4ccc(OC)c(Br)c4)c3C[C@H]2CN1C(=O)c1ccccc1 0.742, [N-]=[N+]=NCc1ccccc1[C@@H]1OC(c2ccc(OCCCO)cc2)=N[C@]1(Cc1ccccc1N=[N+]=[N-])C(N)=O -0.527, C#C[C@H](O[Si](C#CCCCCCC)(C(C)C)C(C)C)c1ccccc1 -0.782, CC(=O)NCCCC[C@@H]1NC(=O)[C@@H]2C[C@H](C(=O)NCc3ccc(F)cc3)[C@H](c3ccc(O)cc3)N2C1=O 0.059, CC(C)C[C@@H]1NC(=O)[C@@H]2C[C@H](C(=O)NCCCCN(C)C)[C@H](c3ccc(O)cc3)N2C1=O 0.167, COCCOC(=O)N1C(=O)[C@@]2(c3cc(C#Cc4ccc(OC)cc4)ccc31)[C@H](c1ccc(O)cc1)N1[C@H](c3ccccc3)[C@H](c3ccccc3)OC(=O)[C@H]1[C@@H]2C(=O)N1CCN(c2ncccn2)CC1 -1.34, CCOC(=O)C1=CC[C@@H](c2cccc(Cl)c2)N(S(=O)(=O)c2ccc(C)cc2)[C@H]1c1ccc(C#N)cc1 1.2
